The values that follow come from PubChem BioAssay AID651551 (Sanford-Burnham Center for Chemical Genomics, 2012).

A short description of the experiment: GAPDH versus PEG-3 reporter suppression – cell-based, luminescence, counter-screen for PEG-3 promoter inhibitor project, SAR follow-up (AID 651551). The following applies: HeLa PEG-Prom / GAPDH luciferase reporter, 6 or 24 h, run 2, 6 h; at 99 µM (top of the series). (The purpose of a counterscreen is to sort out artefacts and off-target activity.)
Take `Cc1nc(NC(=O)c2ccccc2)sc1-c1csc(Nc2ccccc2Cl)n1`: the inhibition % (higher = more inhibition) was -2.1%.
Regarding `COCCCNC(=O)c1ccc(Cn2c(=O)c3ccccc3n(Cc3ccccc3C#N)c2=O)cc1`, the inhibition % (higher = more inhibition) came to 21.9%.
The result for `CCCn1nc(C(=O)Nc2nc3ccccc3s2)c2ccccc2c1=O` reads 12.5%; that for `COc1ccc(Cl)cc1Nc1nc(-c2sc(NC(=O)c3ccccc3)nc2C)cs1`, 33.6%; that for `Cc1nc(NC(=O)c2ccccc2)sc1-c1csc(Nc2cccc(Cl)c2C)n1`, 35.5%.
Turning to `CCn1cc(C(=O)NCc2ccco2)c(=O)c2cc(S(=O)(=O)N3CCCC3)ccc21`, the inhibition % (higher = more inhibition) amounted to 42.1%.
`COc1ccc(-n2nc(C(=O)NCC(=O)Nc3cccc(OC)c3)c3ccccc3c2=O)cc1`: the inhibition % (higher = more inhibition) came out at 28.5%.
For `Cc1cc(NC(=O)c2ccccc2C(F)(F)F)n(-c2nc3ccccc3[nH]2)n1`, the inhibition % (higher = more inhibition) was 91.4%.
Regarding `O=C(Nc1nc(-c2ccccc2)cs1)c1nn(-c2ccccc2)c(=O)c2ccccc12`, the inhibition % (higher = more inhibition) amounted to 28.9%.
`O=C(Nc1nc2ccccc2s1)c1nn(-c2ccccc2)c(=O)c2ccccc12`: the inhibition % (higher = more inhibition) was 6.36%.
For the molecule `CCCn1nc(C(=O)Nc2nc(-c3ccccn3)cs2)c2ccccc2c1=O`, the inhibition % (higher = more inhibition) turned out to be 64.7%.
Next, `Cc1cc(NC(=O)c2ccccc2C)n(-c2nc3ccccc3[nH]2)n1`: 26.1%.
Regarding `Cc1cc(NC(=O)c2ccccc2)n(-c2nc3ccccc3n2C)n1`, the inhibition % (higher = more inhibition) came out at 16.7%.
Regarding `CCn1nc(C(=O)Nc2nc(-c3ccccn3)cs2)c2ccccc2c1=O`, the inhibition % (higher = more inhibition) was determined as 72.7%.
As to `CCCn1nc(C(=O)Nc2nc(-c3ccncc3)cs2)c2ccccc2c1=O`, the inhibition % (higher = more inhibition) came out at 56.1%.
Next, `O=C(Nc1nccs1)c1nn(-c2ccccc2)c(=O)c2ccccc12`: 50.3%; `Cc1cc(NC(=O)c2cccc(C)c2C)n(-c2nc3ccccc3[nH]2)n1`: 19.1%; `COc1ccc(-n2nc(C(=O)NCC(=O)Nc3ccc(OC)c(OC)c3)c3ccccc3c2=O)cc1`: 55.7%.
`COc1ccccc1Nc1nc(-c2sc(NC(=O)c3ccco3)nc2C)cs1`: the inhibition % (higher = more inhibition) was determined as 72.7%.
Next, `COc1ccc(-n2nc(C(=O)NCC(=O)Nc3cc(OC)c(OC)c(OC)c3)c3ccccc3c2=O)cc1OC`: 26.1%; `Cc1nc(NC(=O)c2ccccc2)sc1-c1csc(Nc2ccccc2)n1`: 74.5%.
Regarding `Cc1ccc(Cl)cc1Nc1nc(-c2sc(NC(=O)c3ccco3)nc2C)cs1`, the inhibition % (higher = more inhibition) amounted to 71%.
For `Cc1cc(NC(=O)c2ccccc2)n(-c2nc3ccccc3[nH]2)n1`, the inhibition % (higher = more inhibition) amounted to 15.3%.
